ClpP mod = qHTS Assay for Activators of ClpP. ATP-dependent Clp protease proteolytic subunit (Bacillus subtilis (strain 168)), P80244. purified B. subtilis ClpP, FRET peptide cleavage, 20 min. Potency, µM (series often up to 57.5 µM), inactives show at the top dose activity change, negative = active. actives 1.9% (n = 340,000). AID 651965, 2013; active means well fitted falling curve with a large enough effect; inconclusive means small, poorly fitted or top-dose-only effect; inactive means no such curve, though single readings can be large or run the other way; further: potency means the concentration at half of the fitted maximal effect; the source files actives as falling curves though it sought activators and does not explain the sign; nearly all actives have a fitted effect of over 65% in size
Target sequence (P80244 whole entry, looked up): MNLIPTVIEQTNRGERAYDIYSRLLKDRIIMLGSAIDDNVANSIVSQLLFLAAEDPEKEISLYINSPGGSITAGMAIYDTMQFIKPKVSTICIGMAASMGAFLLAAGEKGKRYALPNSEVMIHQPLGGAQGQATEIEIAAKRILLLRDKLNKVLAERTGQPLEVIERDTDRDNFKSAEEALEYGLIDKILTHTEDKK
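ClpP 10 microg/mL final, pH 8 Tris/KCl buffer with BSA, glycerol, Tween-20; compound pinned in; FRET-FV substrate; RT 20 min; Ex320/Em430; ΔFRET vs ADEP 5.8 microM, DMSO, no enzyme.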
DT40 TDP1 CPT = growth inhibition of DT40 Tdp1-/-;hTDP1 cells with camptothecin (screen for TDP1 inhibitors); chicken DT40 Tdp1-/-;hTDP1 cells + 20 nM CPT, ATP luminescence, 48 h; Potency, µM (titrated, usually from 46.2 µM), for inactives: top-dose activity change, negative = growth inhibition, hits mostly inhibitors; actives 12% (n = 420,000); further: potency means the concentration at half of the fitted maximal effect; on the % scale 0 is the no-effect control and ±100 the full control effect; nearly all actives have a fitted effect of over 55% in size
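Chicken DT40 Tdp1-/- cells complemented with human TDP1, 400 cells/well, exposed to compounds plus 20 nM camptothecin for at least 48 h at 37 C; viability read as ATP content by CellTiter-Glo luminescence.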
D3 antag = D3 dopamine receptor (human) antagonism | P35462 | D3R cells, DiscoveRx beta-arrestin luminescence, antagonist mode; stronger effect = lower value | max response, negative = inhibition, % | actives 2.5% (n = 360,000); in the data active means max response below about -50%; inconclusive means no clear call, values can overlap the other calls; further: on the % scale 0 is the no-effect control and ±100 the full control effect
Target sequence (P35462 whole entry, looked up): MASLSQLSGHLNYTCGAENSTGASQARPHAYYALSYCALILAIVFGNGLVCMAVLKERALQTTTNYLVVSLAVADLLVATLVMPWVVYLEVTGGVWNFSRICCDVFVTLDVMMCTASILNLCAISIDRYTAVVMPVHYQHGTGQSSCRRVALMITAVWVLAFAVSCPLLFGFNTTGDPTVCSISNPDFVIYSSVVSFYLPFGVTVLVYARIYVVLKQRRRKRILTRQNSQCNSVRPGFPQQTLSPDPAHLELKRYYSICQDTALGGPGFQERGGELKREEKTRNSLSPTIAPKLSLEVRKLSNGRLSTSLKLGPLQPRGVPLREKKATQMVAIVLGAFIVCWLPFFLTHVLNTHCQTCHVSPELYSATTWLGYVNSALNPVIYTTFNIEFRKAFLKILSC
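Cells expressing the human receptor were seeded at 1500 cells/well, incubated overnight at 37 degrees C in 5% CO2, then exposed to library compounds with dopamine controls for 90 minutes at 37 degrees C before luminescent detection.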
D3 ag = D3 dopamine receptor (human) agonism; P35462; D3R DiscoveRx beta-arrestin cells, luminescence, 90 min; max activation, %; actives 0.58% (n = 410,000); in the data active means max activation above about 30%; further: 0% is about no effect
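Agonist mode: compounds and dopamine controls were applied to plated cells for 90 min at 37 degrees C after an overnight attachment at 1500 cells/well. Luminescent read-out followed 30 - 60 minutes at room temperature with DiscoveRx detection reagent.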
IL1B secr inh = inhibitors of inflammasome signaling (IL-1 beta secretion) | actives 4.7% (n = 360,000) | AID 743279 | activity change, % at 57.5 µM | THP-1 LPS/ATP IL-1B secretion, AlphaLISA, 16 h; stronger effect = lower value; in the data active means activity change below about -50%; inconclusive means mostly about -30% to -49%; further: on the % scale 0 is the no-effect control and ±100 the full control effect
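Secreted IL-1B measured by AlphaLISA bead assay after 16 h compound exposure of THP-1 cells; compounds (final up to 57.5 uM) added 1 h before LPS (250 ng/mL) and ATP (1.25 mM) stimulation; lower signal means less secretion.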
TDP1 cell noCPT = qHTS for Inhibitors of human tyrosyl-DNA phosphodiesterase 1 (TDP1): qHTS in cells in absence of CPT; DT40 Tdp1-/- hTDP1 cells, no CPT, ATP luminescence, 48 h; Potency, µM (doses to about 46.2 µM), inactives show at the top dose activity change, negative = growth inhibition, actives largely listed as inhibitors; actives 15% (n = 420,000); AID 686978, 2013; further: potency means the concentration at half of the fitted maximal effect; on the % scale 0 is the no-effect control and ±100 the full control effect; nearly all actives have a fitted effect of over 55% in size
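Chicken DT40 Tdp1-/- cells stably complemented with human TDP1 were seeded at 400 cells/well with DMSO in place of 20 nM camptothecin. After compound pinning, cells grew at least 48 hr at 37 °C; viability read by CellTiter-Glo luminescence.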
Active calls of the source: *; ? = inconclusive; nt = not tested or not shown. The list is not random: actives were taken first. Their share in the collection is about 21%. Unless noted, the call rests on the fitted dose curve; in most records, active means well fitted inhibition curve with a large enough effect; inconclusive means small, poorly fitted or top-dose-only effect; inactive means flat fitted curve, though single readings scatter.

SMILES	ClpP mod	DT40 TDP1 CPT	D3 antag	D3 ag	IL1B secr inh	TDP1 cell noCPT
COc1ccc(-c2nnc(-c3cccs3)o2)cc1OC	31.6µM*	-5.6%	11.0	0.8	?	-21.9%
COc1c(F)c(F)c(C(=O)Nc2ccc(N3CCN(C(C)=O)CC3)c(Cl)c2)c(F)c1F	-2.4%	?	-16.1	-15.1	-4.3	?
Cc1c(N2C(=O)CS/C2=N\N=C\c2ccccc2O)c(=O)n(-c2ccccc2)n1C	-2.0%	0.2%	10.4	38.7*	-3.9	-7.2%
CC(C)(C)c1ccc(NNC(=O)C2CCC2)cc1	nt	-22.3%	-15.7	10.4	6.0	?
CCOc1ccccc1/C=C/C(=O)NCC(=O)N1CCC(N(C)C2CCCCC2C)CC1 (stereo not drawn)	nt	?	-29.9	-18.5	-17.4	?
O=C(COc1ccc(Br)cc1)Nc1cccc2cccnc12	-4.4%	?	nt	0.9	nt	?
CCc1ccc(-c2cc(C(F)(F)F)n3nc(C(=O)Nc4c(C)nn(Cc5ccccc5C)c4C)cc3n2)s1	?	18.4µM*	-20.6	3.3	19.1	16.4µM*
Fc1ccc([C@@H]2Nc3ccccc3[C@@H]3C=CC[C@@H]32)cc1	-1.7%	?	nt	-3.2	nt	?
Cc1cccc(-c2c3c(=O)n(C)c(=O)n(C)c3c3nnc4ccccc4n23)c1	-0.4%	?	26.9	3.5	11.7	6.51µM*
Cc1ccccc1-n1c(SCC(=O)c2c(N)n(C)c(=O)n(C)c2=O)nnc1-c1cccnc1	nt	-12.7%	15.1	7.2	0.8	-21.4%
Cc1cc(F)ccc1NC(=O)CS(=O)(=O)c1cccc2nsnc12	1.5%	11.0%	nt	-21.2	nt	-11.5%
COc1ccc(-c2ccc(C(=O)NCc3ccc(F)c(F)c3)c3occc23)c(C)c1	5.5%	?	0.0	5.3	-59.1*	?
COc1ccc(/C=C2\C(=O)NC(=S)N2C(=O)c2ccc(F)cc2)cc1	-1.1%	23.1µM*	9.8	-0.7	11.6	18.4µM*
Oc1c(C(c2ccccc2)N2CCN(c3cccc(Cl)c3)CC2)sc2nc(-c3ccco3)nn12 (stereo not drawn)	-0.5%	?	nt	-8.3	nt	?
O=C(c1cccc(Cl)c1)N1CCC(c2nc3ccccc3[nH]2)CC1	nt	6.0%	-0.7	4.6	15.9	?
Cc1onc(-c2ccccc2Cl)c1C(=O)Nc1nnc(-c2cccc([N+](=O)[O-])c2)s1	0.5%	?	20.4	3.8	46.5	?
CCNc1ncc2nc(CCc3ccccc3)c(=O)n(CCOC)c2n1	nt	10.0%	nt	nt	nt	-14.7%
Cc1sc(-n2cccc2)c(C(C)NC(=O)Nc2cccc(C(F)(F)F)c2)c1C (stereo not drawn)	-3.3%	?	nt	9.3	nt	20.6µM*
Cn1c(=O)n(C)c2cc([N+](=O)[O-])c(N3CCN(C(=O)c4ccc(F)cc4)CC3)cc21	1.0%	18.4µM*	6.0	0.8	29.8	?
O=C(NCC(c1ccco1)N1CCCCC1)c1ccc([N+](=O)[O-])s1 (stereo not drawn)	-0.5%	18.4µM*	-15.2	-12.0	-15.5	23.1µM*
CCN(CC)C(=O)C1CCCN(Cc2ccc3c(c2)OCO3)C1 (stereo not drawn)	-3.5%	-22.9%	-25.6	2.3	0.0	-2.0%
COc1cccc(CNC(=O)COC(=O)/C=C/c2ccc(SC)cc2)c1	3.3%	-27.6%	-20.3	-9.7	12.2	?
COc1ccc(N2CCN(CCNC(=O)CCCn3c(=O)[nH]c4cc(Cl)ccc4c3=O)CC2)cc1	28.2µM*	?	0.4	-3.7	-0.9	?
CCCCCC(=O)NC(=S)NC1C2CC3CC(C2)CC1C3 (stereo not drawn)	nt	?	?	-10.0	76.9	?
CCCCCn1c(NC(=O)c2ccco2)c(S(=O)(=O)c2ccc(C)cc2)c2nc3ccccc3nc21	?	20.6µM*	9.0	1.6	-6.8	18.4µM*
SMILES	ClpP mod	DT40 TDP1 CPT	D3 antag	D3 ag	IL1B secr inh	TDP1 cell noCPT
COc1cccc(CNC(=O)c2ccc3c(c2)nc2n3CCC(C)C2)c1OC (stereo not drawn)	-2.1%	-26.4%	nt	-10.2	nt	-16.8%
Cc1nc(N/N=C/c2ccc(Br)cc2)cc(N2CCOCC2)n1	-1.0%	7.31µM*	21.3	1.6	-17.7	?
Cc1ccc2cccc(SCC(=O)NCC#N)c2n1	28.2µM*	-1.9%	-5.3	2.1	45.7	-6.2%
CCNc1ncc2nc(-c3ccc(F)cc3)c(=O)n(-c3ccc(OC)cc3)c2n1	nt	0.731µM*	nt	nt	nt	0.581µM*
Nc1c(-c2cccs2)cnc2c(-c3ccc(F)cc3)cnn12	nt	?	16.8	6.9	-28.6	?
COc1cc(Nc2ncc3c(n2)CCN(Cc2cc(F)cc(F)c2)C3)cc(OC)c1	-6.0%	4.61µM*	nt	3.8	nt	3.66µM*
COc1ccc(NC(=O)C(c2ccccc2F)n2c(=O)c(-c3cc4ccccc4[nH]3)nc3ccccc32)cc1 (stereo not drawn)	-2.3%	16.4µM*	18.5	0.5	-9.6	13µM*
Cc1ccc2nc(N(CCCN(C)C)C(=O)c3cc4ccccc4oc3=O)sc2c1	-1.9%	-20.6%	-0.5	2.1	-51.3*	?
O=C(Nc1cc([N+](=O)[O-])ccc1F)C1CCN(S(=O)(=O)c2cccs2)CC1	-13.6%	?	3.7	0.0	-19.6	?
CC(=O)CC1c2cc(F)ccc2C=C(c2ccsc2)N1c1ccc(C#Cc2cncn2C)cc1 (stereo not drawn)	4.3%	?	-1.0	-0.9	-23.0	?
COCCCN1C(=O)c2[nH]nc(-c3cc(C)ccc3O)c2C1c1ccc(F)cc1 (stereo not drawn)	-1.2%	?	nt	4.9	nt	?
Cc1ccccc1-c1nc(-c2ccc(NC(=O)c3ccc(Br)o3)cc2)no1	151.3%	15.8µM*	45.6	24.4	5.6	?
COc1cc(CCC(C)NCc2ccccc2)ccc1O (stereo not drawn)	nt	0.5%	-17.0	31.7*	3.0	-17.7%

Screens: PubChem BioAssay, National Center for Advancing Translational Sciences (NCATS)
